Inconclusive results are not listed. The source made the active and inactive calls. Calls come from the whole dose curve; as a rule, active = well fitted cell-killing curve with a large enough effect; inconclusive = small, poorly fitted or top-dose-only effect, or effect the other way; inactive = flat fitted curve, though single readings scatter.
Experiments:
Assay in all cases: Primary qHTS to identify gynecologic anti-cancer compounds using libraries of approved drugs and bioactive compounds (AID 1345084); note: nearly all actives have a fitted effect of over 55% in size
[1] = tested on: C33A; settings: Gynecologic cancer cell panel viability, ATPlite luminescence, 48 h; series mostly up to 57.5 µM
Method in brief: (§1)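 In this quantitative HTS, cell killing is estimated from loss of ATP-dependent luciferase light. Cells see five compound concentrations over a 48 h exposure.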

[2] = tested on: CAOV3; settings: Gynecologic cancer cell panel viability, ATPlite luminescence, 48 h; series mostly up to 57.5 µM
Method in brief: as §1

[3] = tested on: CASKI; settings: Gynecologic cancer cell panel viability, ATPlite luminescence, 48 h; series mostly up to 57.5 µM
Method in brief: as §1

[4] = tested on: Es-2; settings: Gynecologic cancer cell panel viability, ATPlite luminescence, 48 h; series mostly up to 57.5 µM
Method in brief: as §1

[5] = tested on: HeLa; settings: Gynecologic cancer cell panel viability, ATPlite luminescence, 48 h; series mostly up to 57.5 µM
Method in brief: as §1

[6] = tested on: Hek293T; settings: Gynecologic cancer cell panel viability, ATPlite luminescence, 48 h, control line for the selectivity index; series mostly up to 57.5 µM
Method in brief: as §1

[7] = tested on: JEG-3; settings: Gynecologic cancer cell panel viability, ATPlite luminescence, 48 h; series mostly up to 57.5 µM
Method in brief: as §1

Measured: Potency

O=C(O)CCc1cc2ccoc2cc1O[C@@H]1O[C@H](CO[C@@H]2OC[C@](O)(CO)[C@H]2O)[C@@H](O)[C@H](O)[C@H]1O
inactive: all assays above

CCC(C)(O)C(O)C(=O)OCc1ccc(O[C@@H]2O[C@H](CO)[C@@H](O)[C@H](O)[C@H]2O)cc1 (stereo not given in full)
inactive: all assays above

COc1cc(NC(=O)c2ccccn2)ccc1Cl
inactive: all assays above

O=C(NC[C@H](O)CN1CCc2ccccc2C1)c1cc(NC2COC2)ncn1
inactive: all assays above

C[C@@H]1O[C@@H](OC[C@H]2O[C@@H](OCC3CCC4CC3C4(C)C)[C@H](O)[C@@H](O)[C@@H]2O)[C@H](O)[C@H](O)[C@H]1O (stereo not given in full)
inactive: all assays above

C=C[C@H]1[C@H](O[C@@H]2O[C@H](CO)[C@@H](O)[C@H](O)[C@H]2O)OC=C(C(=O)OC)[C@H]1C[C@@H]1N[C@H](C(=O)O)Cc2c1[nH]c1ccccc21
inactive: all assays above

C1CCN2CC3C[C@@H](CN4CCCC[C@@H]34)[C@H]2C1
inactive: all assays above

O=C1NC(Cc2ccc(O)cc2)C(=O)N2CCCC12 (stereo not given)
inactive: all assays above

OC[C@H]1O[C@@H](n2cnc3c2NC=NC[C@H]3O)C[C@@H]1O
inactive: all assays above

C=C1CC2C3(C)C(OC(C)=O)CC(=O)OC(C)(C)C3C(O)C(OC(C)=O)C2(C)C2C(=O)OC(C)C(=O)C12C (stereo not given)
inactive: all assays above

COc1c(C)c(C(=O)c2ccc(N)c(C(=O)O)c2)n2ccccc12
inactive: all assays above

O=C(c1ccc(C#Cc2cccc(F)c2)cn1)N1CC2CC2C1 (stereo not given)
inactive: all assays above

COc1ccc(C2=CC(=O)OC2Cc2ccc(O)cc2)c(O)c1 (stereo not given)
inactive: all assays above

CC1(C)C(=O)N2c3ccccc3[C@]3(CC(n4cnc5ccccc5c4=O)C(=O)O3)[C@H]2N1O (stereo not given in full)
inactive: all assays above

CC(C)[C@H]1CCC(CO)=C[C@@H]1/C=C(\CO)C(=O)O
inactive: all assays above

CC1(C)CCC[C@@]2(C)[C@H]1[C@H](O)C=C1COC(=O)[C@@]12O
inactive: all assays above

CC(=O)c1c(C)cc(O[C@@H]2O[C@H](CO)[C@@H](O)[C@H](O)[C@H]2O)cc1O
inactive: all assays above

OCC1OC(Oc2cc(O)c3c(c2)OC(c2ccc(O)cc2)C(O)C3)C(O)C1O (stereo not given)
inactive: all assays above

Cc1cc(C)cc(NC(=O)Cc2ccc(OC(C)(C)C(=O)O)cc2)c1
inactive: all assays above

CC1CCC2(C(=O)OC3OC(CO)C(O)C(O)C3O)CCC3(C(=O)O)C(=CCC4C5(C)CCC(OC6OC(C)C(O)C(O)C6O)C(C)(C)C5CCC43C)C2C1C (stereo not given)
inactive: all assays above
